Drawing on PubChem BioAssay AID1645855 (Buhrlage Lab, Dana-Farber Cancer Institute and Novartis …, 2021), this text covers inhibition for five compounds.

The campaign covered roughly 47,000 compounds. About 3,100 (6.6%) were called active. Rule as the data show it: active = inhibition above about 30%; inactive = the rest. This excerpt belongs to a sample that is enriched for actives.

In this assay the target is Ubiquitin carboxyl-terminal hydrolase 17-like protein 5 (Homo sapiens) (UniProt A8MUK1). The assay can be described thus: blocks human USP17 ubiquitin-rhodamine cleavage (AID 1645855). The following applies: purified USP17, Ub-rhodamine cleavage fluorescence, 3 h; at 50 µM; stronger effect = higher value.
Ubiquitin carboxyl-terminal hydrolase 17-like protein 5 (Homo sapiens), sequence (A8MUK1 whole entry, looked up): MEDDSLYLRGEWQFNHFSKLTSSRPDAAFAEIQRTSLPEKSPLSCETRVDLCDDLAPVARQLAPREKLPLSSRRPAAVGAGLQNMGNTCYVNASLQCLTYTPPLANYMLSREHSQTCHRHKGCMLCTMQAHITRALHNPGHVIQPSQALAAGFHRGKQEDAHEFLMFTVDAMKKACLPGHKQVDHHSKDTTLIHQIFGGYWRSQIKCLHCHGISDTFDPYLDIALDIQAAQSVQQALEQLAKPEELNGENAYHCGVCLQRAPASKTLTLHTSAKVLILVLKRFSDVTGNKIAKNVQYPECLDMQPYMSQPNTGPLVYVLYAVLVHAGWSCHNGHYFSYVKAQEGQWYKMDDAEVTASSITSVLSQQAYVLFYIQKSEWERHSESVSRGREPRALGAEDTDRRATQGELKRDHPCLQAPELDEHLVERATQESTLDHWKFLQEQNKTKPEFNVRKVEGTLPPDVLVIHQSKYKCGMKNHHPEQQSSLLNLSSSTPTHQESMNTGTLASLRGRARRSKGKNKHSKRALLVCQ
For the compound `COc1cc([C@@H]2c3cc4c(cc3C[C@@H]3COC(=O)[C@H]32)OCO4)cc(OC)c1OC`, the inhibition (commonly the drop in the measured response relative to a control, in per cent) is 68.6% (active). As for `CN1C[C@H]2N(c3ncccn3)CCC[C@@]2(C(=O)NCC2CC2)C1`, the inhibition was 8.79% (inactive). Under `O=C1CSC(c2ccc(F)cc2)c2c(-c3ccccc3)nn(-c3ccccc3)c2N1` (stereo not given) stands 6.01% (inactive); under `c1ccc(C2NCc3ccccc3-n3cccc32)cc1` (stereo not given), 1.12% (inactive); under `O=c1c2ccccc2nc(-c2ccccc2)n1-c1ccccn1`, -2.09% (inactive).
